High-throughput results (PubChem)
In the library only some 8.8% were active in any assay of this set; here they are far more common.
IL-1B inflam inh – inhibitors of inflammasome signaling (IL-1 beta secretion) | THP-1 LPS/ATP IL-1B secretion, AlphaLISA, 16 h; active compounds read low | activity change, % at 57.5 µM | actives 4.7% (n = 360,000) | AID 743279; in the data active = activity change below about -50%; inconclusive = mostly about -30% to -49%
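Secreted IL-1B measured by AlphaLISA bead assay after 16 h compound exposure of THP-1 cells; compounds (final up to 57.5 uM) added 1 h before LPS (250 ng/mL) and ATP (1.25 mM) stimulation; lower signal means less secretion.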
HT1080-NT tox – kills 2HG-producing HT-1080-NT fibrosarcoma cells; HT-1080-NT fibrosarcoma viability, CellTiter-Glo ATP luminescence, 48 h; Potency, µM (highest dose often 46.1 µM), without a hit: at the highest dose activity, negative = less viability, most hits filed as cytotoxic; actives 1.6% (n = 360,000); AID 686970;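 note: NT is the 2HG producing partner of a matched IDH1 knockdown line; potency is the fitted concentration of half-maximal effect; 0% = DMSO-treated cells and -100% = media-only wells without cells; nearly all actives have a fitted effect of over 55% in size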
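Compounds were tested in concentration-response format on HT-1080-NT cells for 48 hours at 37 degrees C. Cell viability came from CellTiter-Glo luminescence; curves were classified by r2, response magnitude and activity.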
KB-V1 cytotox – KB-V1 MDR subline cytotoxicity | actives 3.4% (n = 400,000) | Potency, µM (series often up to 46.1 µM), actives largely listed as cytotoxic | KB-V1 MDR cells viability, CellTiter-Glo, 72 h; note: potency is the fitted concentration of half-maximal effect; nearly all actives have a fitted effect of over 60% in size
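Cytotoxicity via CellTiter-Glo luminescence after 72 h compound exposure at 37 degrees C. Cells: drug-selected KB-V1 line, DMEM phenol-red free plus 10% FBS. Compounds tested at multiple concentrations; normalized data fitted to concentration-effect curves.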
HT1080 IDH1KD tx – kills HT-1080 cells with IDH1 knockdown | HT-1080 IDH1 knockdown viability, ATP luminescence, 48 h | Potency, µM (series often up to 46.1 µM), inactives show at the top dose activity, negative = toxicity, usual class: cytotoxic | actives 2% (n = 360,000) | AID 686971;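 note: potency is the fitted concentration of half-maximal effect; 0% = DMSO wells and -100% = cell-free medium wells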
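CellTiter-Glo luminescence after 48 h compound exposure at 37 degrees C of IDH1-knockdown HT-1080 cells in 5% FBS RPMI. %Activity scaled between DMSO wells and cell-free media wells, with curves fitted and assigned curve classes.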
KB-3-1 cytotox – KB-3-1 parental cell cytotoxicity | KB-3-1 viability, CellTiter-Glo ATP luminescence, 72 h | Potency, µM (series often up to 46.1 µM), hits mostly cytotoxic | actives 1.4% (n = 400,000) | AID 1347075; note: potency is the fitted concentration of half-maximal effect; nearly all actives have a fitted effect of over 60% in size
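Cytotoxicity measured as CellTiter-Glo luminescence after 72 h at 37 C. Compound titrations were pinned onto drug-naive KB-3-1 parental adenocarcinoma cells grown in DMEM with 10% FBS, and normalized data fitted to concentration-response curves.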
* = called active by the depositor; i = inactive; ? = inconclusive; . = not tested or not shown; [ ] = dose if it differs, or a comment. Unless noted, calls come from the whole dose curve; as a rule, active = well fitted curve in the direction sought with a large enough effect; inconclusive = small, poorly fitted or top-dose-only effect, or another doubt; inactive = no such curve, though single readings can be large; an effect the other way counts as inactive or inconclusive. Unless noted, % is set by controls: 0 for no effect and ±100 for the full control effect.

SMILES	IL-1B inflam inh	HT1080-NT tox	KB-V1 cytotox	HT1080 IDH1KD tx	KB-3-1 cytotox
O=C1C=C(O)C(n2cncn2)C(c2ccc3c(c2)OCO3)C1 (configuration not stated)	17	6%	i	-1%	i
O=C(CSc1nc2ccc(Cl)cc2[nH]1)NCCc1ccc(Cl)cc1	-17	?	i	-25%	i
Cc1ccc(NC(=S)N2CCC(c3nc4ccccc4s3)CC2)cc1C	-65*	?	i	-29%[9.24 µM]	i
O=C(c1cn(-c2ccccc2)nc1-c1ccc(F)cc1)N1CCCCC1	-9	-4%	i	0%	i
O=C(/C=C/c1ccco1)Nc1ccccn1	59	?	?	?	5.8µM*
N#C/C(=C1\C(=O)Nc2c(Cl)cc(Cl)cc21)c1nnc2n1CCCCC2	?	22%	i	3%	i
Cc1ccc(NC(=O)C2(C)CCN2Cc2ccccc2OC(F)F)cc1 (configuration not stated)	-16	?	i	?	i
Cc1cc2c(C)nc3ccccc3c2o1	-16	4%	i	10%	i
C#CCOCCOCCOCCNc1nc(N2CCN(C(=O)CCCCCCCCCCNC(=O)[C@H](CCCCN)n3cc(CCO)nn3)CC2)nc(N2CCN(C(=O)CCCCCCCCCCNC(=O)[C@@H]([C@H](C)O)n3cc(C)nn3)CC2)n1	-71*	-15%	?	-29%	i
CCOC(=O)C1Nc2ccc(C(F)(F)F)cc2C2c3ccccc3CC12 (configuration not stated)	-99*	?	18µM*	?	16µM*
Fc1ccc(C(c2nnnn2C2CCCCC2)N2CCCC2)cc1 (configuration not stated)	8	2%	?	7%	i
CCN(CC)S(=O)(=O)c1ccc(N2CCOCC2)c(NC(=O)c2sccc2C)c1	?	-1%	i	15%	i
COc1ccc(CCNCC(O)Cn2c3ccccc3c3ccccc32)cc1OC (configuration not stated)	-55*	-6%	?	23µM*	?
COc1ccc(CNC(=S)Nc2ccccc2)cc1Cl	?	-4%	i	-9%	i
O=C(CN1CCOCC1)Nc1ccc(Oc2ccccc2)cc1	-4	6%	i	8%	i
CC(C)CCNC(=O)Cn1nc(N2CCN(c3ccccc3)CC2)ccc1=O	.	.	i	.	i
Cc1ccc(S(=O)(=O)/N=C(\N)Nc2nc(C)c3ccc(C)cc3n2)cc1	-21	8%	i	-10%	i
CS(=O)(=O)N(CC(=O)Nc1ccc2c(c1)OCCO2)Cc1ccccc1	0	10%[9.24 µM]	i	1%	i
COc1ccc(C(C)=O)cc1CSc1nc2ccccc2c(=O)n1-c1ccccc1C	-3	-16%	21µM*	-15%	i
CCCCOc1ccc(C(O)(CCC)CCN2CCOCC2)cc1 (configuration not stated)	0	-8%	10µM*	-25%	23µM*
CCCCN(CC(=O)NCc1ccc(Cl)cc1)S(=O)(=O)c1ccc2c(c1)OCCO2	-7	7%	12µM*	3%	i
O=C(O)c1ccsc1Cc1cccs1	-9	1%	i	0%	i
COc1cc2sc3cc(NCC[C@@H]4CCCN4C)ccc3c(=O)c2cc1OC	-60*	-3%	i	-2%	i
CCCN1CCN(C(=S)Nc2ccc([N+](=O)[O-])cc2)CC1	17	?	21µM*	?	i
CC1=Nc2ccccc2/C1=C/c1nc(-c2ccc(C)s2)oc1O	28	2%	?	-1%	i
SMILES	IL-1B inflam inh	HT1080-NT tox	KB-V1 cytotox	HT1080 IDH1KD tx	KB-3-1 cytotox
O=[N+]([O-])c1ccc(S(=O)(=O)N2CCN(c3ccc(N4CCOCC4)nn3)CC2)cc1	-11	3%	i	-6%	i
Cc1cc(N)c2cc(NC(=O)/C=C/c3ccccc3Cl)ccc2n1	-65*	?	i	?	?
COc1ccccc1-c1cc(C(=O)NCc2ccc(F)cc2)no1	-2	-23%	16µM*	?	i
O=C(CN1CCN(S(=O)(=O)c2ccccc2)CC1)NC(=O)NC1CCCCC1	-3	-5%	i	0%	i
Cc1cc(C)c(C(=O)/C=C/c2ccc3c(c2)OCO3)c(=O)[nH]1	-91*	1%	?	0%	?
COc1ccc(NC(=O)c2c(NCc3ccc(N(C)C)cc3)sc3c2CCC3)cc1	.	.	i	.	i
Cc1nccn1C(c1ccccc1)c1ccccc1	20	2%	i	3%	i
Cn1c(SCC(=O)OC2CCCCC2)nnc1-c1ccco1	55	18%	i	17%	i
c1ccc(Cc2nnc3sc(C4COc5ccccc5O4)nn23)cc1 (configuration not stated)	-11	6%	15µM*	-5%	i
CCOc1ccc(NC(=S)NC(=O)/C=C/c2ccc(C)cc2)c([N+](=O)[O-])c1	-2	-18%	12µM*	-20%	?
CCN(C(=O)CSc1cc(-c2ccccc2)c2ccc(OC)cc2n1)C1CCS(=O)(=O)C1 (configuration not stated)	-61*	-27%	i	-28%	i
NC(Cc1ccc(Cl)cc1)c1csc(Nc2ccc(S(N)(=O)=O)cc2)n1 (configuration not stated)	?	?	i	?	i
O=C(NCCOc1ccccc1)C1Nc2ccc(C(F)(F)F)cc2C2c3ccccc3CC12 (configuration not stated)	-74*	?	i	?	?
O=C(c1ccc(OCCN2CCCCC2)cc1)c1c(-c2ccc(O)cc2)sc2cc(O)ccc12	11	21µM*	?	21µM*	?
Cc1cc(N2CCN(C)CC2)nc2ccc(NC(=O)c3ccc4c(c3)OCO4)cc12	-54*	?	i	?	7.3µM*
CCCCCCC(=O)N(O)C1CC(=O)N(c2ccc(Cl)cc2)C1=O (configuration not stated)	-51*	2%	i	-1%	i
COc1cc(-c2noc(CSc3nc(-c4ccccc4)cc(=O)[nH]3)n2)cc(OC)c1OC	.	.	i	.	i
O=C(Nc1cccc(C(F)(F)F)c1)N1CCC(c2nc(-c3ccc(F)cc3)no2)CC1	?	?	2.6µM*	?	i
